Reference: PubChem BioAssay (Tox21)
Where “and” joins values, the source holds several entries; their conditions need not be identical. Equal values may be shown once. Results filed as inconclusive are left out. Calls of active or inactive are those of the source. Calls come from the whole dose curve; as a rule, active = well fitted curve in the direction sought with a large enough effect in the repeat runs; inconclusive = weak or mixed curves; inactive = no such curve, though single readings can be large; an effect the other way counts as inactive or inconclusive.

Legend:
[1] = qHTS RealTime-Glo MT Cell Viability Assay in HEK293 cells - 16 hour (AID 1224872); note: nearly all actives have a fitted effect of over 50% in size; note: potency is the fitted concentration of half-maximal effect
In short: (§1)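 Luminescence generated by NanoLuc from substrate produced by living HEK293 cells served as the viability signal. Each value reflects the reading at its stated time point during continuous 40 h compound exposure at 37 C.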

[2] = qHTS RealTime-Glo MT Cell Viability Assay in HepG2 cells - 8 hour (AID 1224873); note: nearly all actives have a fitted effect of over 55% in size; note: potency is the fitted concentration of half-maximal effect
In short: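 HepG2 cells mixed with RealTime-Glo MT reagents (NanoLuc plus cell-permeant prosubstrate) were seeded at 600 cells/well, incubated 5 h at 37 C/5% CO2, then pinned with compounds in DMSO; nonlytic luminescence tracked viability during 40 h treatment.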

[3] = qHTS RealTime-Glo MT Cell Viability Assay in HEK293 cells - 40 hour (AID 1224874); conditions: RealTime-Glo luminescence; max response: hits give low values; note: nearly all actives have a fitted effect of over 50% in size; note: potency is the fitted concentration of half-maximal effect
In short: (§2)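 Viable HEK293 cells reduce a cell-permeant prosubstrate; the product diffuses out and is consumed by NanoLuc in the medium to give light. Compounds went in after a 5 h incubation and plates were read over the treatment course.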

[4] = A CellTox Green Cytotoxicity Assay to monitor cytotoxicity in HepG2 cells - 16 hour (AID 1224876); note: nearly all actives have a fitted effect of over 45% in size; note: potency is the fitted concentration of half-maximal effect
In short: (§3)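 Using 1536-well format, dye-containing HepG2 suspension was seeded, allowed 5 h at 37 C/5% CO2, dosed by pintool with compounds, positive and negative controls, and imaged for fluorescence across 40 h.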

[5] = qHTS RealTime-Glo MT Cell Viability Assay in HepG2 cells - 32 hour (AID 1224877); note: nearly all actives have a fitted effect of over 55% in size; note: potency is the fitted concentration of half-maximal effect
In short: (§4)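 Tox21 10K library screened in qHTS format on HepG2 cells carrying RealTime-Glo reagents. Compounds were added after a 5 h preincubation, and the luminescent signal from continuous culture was measured repeatedly during 40 h treatment.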

[6] = A CellTox Green Cytotoxicity Assay to monitor cytotoxicity in HepG2 cells - 24 hour (AID 1224878); note: nearly all actives have a fitted effect of over 45% in size; note: potency is the fitted concentration of half-maximal effect
In short: as §3

[7] = A CellTox Green Cytotoxicity Assay to monitor cytotoxicity in HepG2 cells - 40 hour (AID 1224879); note: nearly all actives have a fitted effect of over 40% in size; note: potency is the fitted concentration of half-maximal effect
In short: as §3

[8] = qHTS RealTime-Glo MT Cell Viability Assay in HEK293 cells - 0 hour (AID 1224880); note: top concentration of the series differs between compounds; nearly all actives have a fitted effect of over 45% in size
In short: as §2

[9] = A CellTox Green Cytotoxicity Assay to monitor cytotoxicity in HEK293 cells - 32 hour (AID 1224881); note: nearly all actives have a fitted effect of over 40% in size; note: potency is the fitted concentration of half-maximal effect
In short: (§5)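 Fluorescence intensity, read at 0, 8, 16, 24, 32 and 40 h of compound treatment, reflected dye binding to DNA of dead HEK293 cells; compounds (23 nL, DMSO) were added 5 h after plating cells with reagent.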

[10] = A CellTox Green Cytotoxicity Assay to monitor cytotoxicity in HepG2 cells - 0 hour (AID 1224882); note: nearly all actives have a fitted effect of over 35% in size
In short: as §3

[11] = A CellTox Green Cytotoxicity Assay to monitor cytotoxicity in HEK293 cells - 8 hour (AID 1224884); note: nearly all actives have a fitted effect of over 35% in size; note: potency is the fitted concentration of half-maximal effect
In short: as §5

[12] = qHTS RealTime-Glo MT Cell Viability Assay in HepG2 cells - 16 hour (AID 1224885); note: nearly all actives have a fitted effect of over 50% in size; note: potency is the fitted concentration of half-maximal effect
In short: as §4

[13] = qHTS RealTime-Glo MT Cell Viability Assay in HEK293 cells - 24 hour (AID 1224886); note: nearly all actives have a fitted effect of over 50% in size; note: potency is the fitted concentration of half-maximal effect
In short: as §1

[14] = qHTS RealTime-Glo MT Cell Viability Assay in HEK293 cells - 8 hour (AID 1224887); note: nearly all actives have a fitted effect of over 50% in size; note: potency is the fitted concentration of half-maximal effect
In short: as §2

[15] = A CellTox Green Cytotoxicity Assay to monitor cytotoxicity in HEK293 cells - 16 hour (AID 1224888); note: nearly all actives have a fitted effect of over 35% in size; note: potency is the fitted concentration of half-maximal effect
In short: as §5

[16] = qHTS RealTime-Glo MT Cell Viability Assay in HepG2 cells - 0 hour (AID 1224889); note: nearly all actives have a fitted effect of over 50% in size
In short: as §4

[17] = A CellTox Green Cytotoxicity Assay to monitor cytotoxicity in HepG2 cells - 8 hour (AID 1224890); note: nearly all actives have a fitted effect of over 45% in size; note: potency is the fitted concentration of half-maximal effect
In short: as §3

[18] = qHTS assay to identify small molecule antagonists of the estrogen receptor alpha (ER-alpha) signaling pathway using the BG1 cell line in the presence of 0.1 nM 17-beta-estradiol - cell viability counter screen (AID 1259241); note: nearly all actives have a fitted effect of over 40% in size; note: potency is the fitted concentration of half-maximal effect
In short: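 CellTiter-Fluor read (30 min, 37C) on ER-alpha/ERE-luc VM7Luc4E2 cells; 22 hr compound treatment; agonist 0.1 nM E2 final; same-well multiplex.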

[19] = A CellTox Green Cytotoxicity Assay to monitor cytotoxicity in HEK293 cells - 24 hour (AID 1224875); note: nearly all actives have a fitted effect of over 45% in size; note: potency is the fitted concentration of half-maximal effect
In short: as §5

[20] = A CellTox Green Cytotoxicity Assay to monitor cytotoxicity in HepG2 cells - 32 hour (AID 1224883); note: nearly all actives have a fitted effect of over 50% in size; note: potency is the fitted concentration of half-maximal effect
In short: as §3
% is set by controls: 0 for no effect and ±100 for the full control effect.

CO[Si](CCCNCCNCCN)(OC)OC
inactive: Potency [1] | Potency [2] | max response [3] 4.89% | Potency [4] | Potency [5] | Potency [6] | Potency [7] | Potency [8] | Potency [9] | Potency [10] | Potency [11] | Potency [12] | Potency [13] | Potency [14] | Potency [15] | Potency [16] | Potency [17] | Potency [18]

COc1cc(C=C2CCC/C(=C\c3ccc(O)c(OC)c3)C2=O)ccc1O
inactive: Potency [2] | Potency [19] | Potency [9] | Potency [10] | Potency [15]
active: Potency [1] 21.3 µM | Potency [3] 21.3 µM | Potency [5] 23.9 µM | Potency [6] 23.9 µM | Potency [7] 21.3 µM | Potency [20] 21.3 µM | Potency [13] 23.9 µM | Potency [14] 2.39 µM

CCCCN(C)C
inactive: Potency [1] | Potency [2] | max response [3] 1.09% | Potency [4] | Potency [5] | Potency [6] | Potency [7] | Potency [8] | Potency [9] | Potency [10] | Potency [11] | Potency [12] | Potency [13] | Potency [14] | Potency [15] | Potency [16] | Potency [17] | Potency [18]

COc1ccc(C#N)cc1
inactive: Potency [1] | Potency [2] | max response [3] -13.1% | Potency [4] | Potency [5] | Potency [6] | Potency [7] | Potency [8] | Potency [9] | Potency [10] | Potency [20] | Potency [11] | Potency [12] | Potency [13] | Potency [14] | Potency [15] | Potency [16] | Potency [18]

O=C1c2c(O)ccc(O)c2C(=O)c2c(NCCNCCO)ccc(NCCNCCO)c21
active: Potency [1] 0.848 µM | Potency [3] 0.019 µM | Potency [5] 8.49 µM | Potency [12] 19 µM | Potency [13] 0.0601 µM
inactive: Potency [2] | Potency [4] | Potency [6] | Potency [7] | Potency [8] | Potency [9] | Potency [10] | Potency [20] | Potency [11] | Potency [15] | Potency [16] | Potency [17]

O=C(O)CCCCCCC(=O)O
inactive: Potency [1] | Potency [2] | max response [3] 12.4% | Potency [4] | Potency [5] | Potency [6] | Potency [7] | Potency [8] | Potency [9] | Potency [20] | Potency [12] | Potency [13] | Potency [14] | Potency [15] | Potency [16] | Potency [17] | Potency [18]

CC(=O)C=O
inactive: Potency [1] | Potency [2] | max response [3] 3.76% | Potency [4] | Potency [5] | Potency [6] | Potency [7] | Potency [8] | Potency [9] | Potency [10] | Potency [20] | Potency [11] | Potency [12] | Potency [13] | Potency [14] | Potency [15] | Potency [16] | Potency [17] | Potency [18]

O=C1NCN(c2ccccc2)C12CCN(CCCC(c1ccc(F)cc1)c1ccc(F)cc1)CC2
inactive: Potency [8] | Potency [10] | Potency [11] | Potency [16]
active: Potency [1] 19 µM | Potency [2] 10.7 µM | Potency [3] 19 µM | Potency [4] 9.52 µM | Potency [5] 6.01 µM | Potency [6] 7.56 µM | Potency [7] 6.74 µM | Potency [9] 23.9 µM | Potency [20] 6.74 µM | Potency [12] 7.56 µM | Potency [13] 19 µM | Potency [17] 10.7 µM | Potency [18] 13.3 µM

Nc1ccc2cc3ccc(N)cc3nc2c1
inactive: Potency [2] | Potency [8] | Potency [16]
active: Potency [1] 6.16 µM and 9.52 µM | Potency [3] 436 nM and 2.13 µM | Potency [19] 43.6 µM and 21.3 µM | Potency [4] 49 µM and 21.3 µM | Potency [6] 49 µM and 23.9 µM | Potency [7] 49 µM and 21.3 µM | Potency [9] 43.6 µM and 21.3 µM | Potency [20] 49 µM and 21.3 µM | Potency [11] 49 µM and 21.3 µM | Potency [13] 2.45 µM and 3.01 µM | Potency [14] 24.5 µM | Potency [15] 49 µM and 21.3 µM | Potency [17] 49 µM and 21.3 µM

CCCCCCCOC(=O)c1ccccc1C(=O)OCCCCCCC
inactive: Potency [1] | Potency [2] | max response [3] -16.7% | Potency [4] | Potency [5] | Potency [6] | Potency [7] | Potency [8] | Potency [9] | Potency [10] | Potency [20] | Potency [11] | Potency [12] | Potency [13] | Potency [14] | Potency [15] | Potency [16] | Potency [17] | Potency [18]

O=C(Nc1ccc(Cl)cc1)Nc1ccc(Cl)c(C(F)(F)F)c1
inactive: Potency [2] | Potency [19] | Potency [4] | Potency [8] | Potency [10] | Potency [11] | Potency [15] | Potency [16] | Potency [17] | Potency [18]
active: Potency [1] 8.49 µM | Potency [3] 5.35 µM | Potency [7] 19 µM | Potency [20] 19 µM | Potency [13] 5.35 µM

COc1cc(C(=O)NS(=O)(=O)c2ccccc2C)ccc1Cc1cn(C)c2ccc(NC(=O)OC3CCCC3)cc12
inactive: Potency [1] | Potency [2] | max response [3] -0.13% | Potency [19] | Potency [4] | Potency [6] | Potency [7] | Potency [8] | Potency [10] | Potency [20] | Potency [11] | Potency [12] | Potency [13] | Potency [14] | Potency [15] | Potency [16] | Potency [17] | Potency [18]

Cc1cc(C)c(C=O)c(C)c1
inactive: Potency [1] | Potency [2] | max response [3] 8.02% | Potency [19] | Potency [4] | Potency [6] | Potency [7] | Potency [9] | Potency [10] | Potency [11] | Potency [12] | Potency [13] | Potency [14] | Potency [15] | Potency [16] | Potency [18]
